Data published in PubChem BioAssay (NCATS).
Results filed as inconclusive are left out. Calls of active or inactive are those of the source. Unless noted, calls come from the whole dose curve; as a rule, active = well fitted curve in the direction sought with a large enough effect; inconclusive = small, poorly fitted or top-dose-only effect, or another doubt; inactive = no such curve, though single readings can be large; an effect the other way counts as inactive or inconclusive.

Columns and labels:
[1] = target: Thyrotropin receptor (Homo sapiens) (UniProt P16473); experiment: qHTS Assay for Antagonists of the Thyroid Stimulating Hormone Receptor (AID 488980); note: series mostly up to about 58 µM; 0% is about no effect
Chain of Thyrotropin receptor (Homo sapiens) (P16473 whole entry, looked up): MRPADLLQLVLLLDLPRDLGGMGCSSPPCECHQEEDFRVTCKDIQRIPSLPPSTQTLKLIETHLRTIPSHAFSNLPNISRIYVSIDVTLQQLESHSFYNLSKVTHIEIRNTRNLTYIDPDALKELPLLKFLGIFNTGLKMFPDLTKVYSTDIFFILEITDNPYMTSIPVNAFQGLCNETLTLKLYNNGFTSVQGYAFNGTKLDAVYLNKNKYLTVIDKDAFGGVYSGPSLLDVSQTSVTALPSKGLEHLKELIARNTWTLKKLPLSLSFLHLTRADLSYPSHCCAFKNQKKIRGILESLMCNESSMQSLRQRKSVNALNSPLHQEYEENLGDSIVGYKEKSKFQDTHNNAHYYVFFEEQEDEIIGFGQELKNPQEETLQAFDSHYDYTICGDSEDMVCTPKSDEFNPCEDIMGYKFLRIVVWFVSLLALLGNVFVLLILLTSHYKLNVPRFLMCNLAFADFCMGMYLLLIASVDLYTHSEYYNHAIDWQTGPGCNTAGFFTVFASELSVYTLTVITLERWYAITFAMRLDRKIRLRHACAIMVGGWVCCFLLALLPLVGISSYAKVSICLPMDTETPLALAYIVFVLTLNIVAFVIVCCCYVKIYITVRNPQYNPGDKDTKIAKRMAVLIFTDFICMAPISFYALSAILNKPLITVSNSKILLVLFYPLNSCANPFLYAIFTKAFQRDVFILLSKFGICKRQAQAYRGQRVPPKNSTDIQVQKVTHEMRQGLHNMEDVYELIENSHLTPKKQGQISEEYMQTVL
Procedure, shortened: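 Inhibition of cAMP raised by EC80 TSH (4 nM final) was read by HTRF, with lysate cAMP competing against cAMP-d2 for cryptate antibody after 30 min at room temperature. The cells were transfected HEK293 held in phosphodiesterase inhibitor RO 20-1724 at 70 uM.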

[2] = target: D(1A) dopamine receptor (Homo sapiens) (UniProt P21728); experiment: HTS Assay for Allosteric Agonists of the Human D1 Dopamine Receptor: Primary Screen for Agonists (AID 488981); note: 0% is about no effect
Chain of D(1A) dopamine receptor (Homo sapiens) (P21728 whole entry, looked up): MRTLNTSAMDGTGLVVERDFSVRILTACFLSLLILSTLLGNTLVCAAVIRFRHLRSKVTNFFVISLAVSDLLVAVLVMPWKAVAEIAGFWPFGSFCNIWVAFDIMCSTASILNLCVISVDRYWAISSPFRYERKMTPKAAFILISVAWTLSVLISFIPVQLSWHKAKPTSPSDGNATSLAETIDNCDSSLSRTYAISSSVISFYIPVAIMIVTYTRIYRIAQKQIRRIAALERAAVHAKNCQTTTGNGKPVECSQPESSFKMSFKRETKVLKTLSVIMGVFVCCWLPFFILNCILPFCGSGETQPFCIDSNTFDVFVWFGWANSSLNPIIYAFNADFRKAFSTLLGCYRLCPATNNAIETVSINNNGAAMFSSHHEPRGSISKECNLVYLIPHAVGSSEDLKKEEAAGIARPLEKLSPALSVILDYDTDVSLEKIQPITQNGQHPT
Procedure, shortened: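 Calcium flux in an inducible, force-coupled HEK293 Trex D1 line (overnight at 30 C): agonist mode is the 180 s kinetic read after compound; potentiator mode is the following 180 s read after dopamine at EC20.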

[3] = target: D(1A) dopamine receptor (Homo sapiens) (UniProt P21728); experiment: HTS Assay for Allosteric Agonists of the Human D1 Dopamine Receptor: Primary Screen for Antagonists (AID 488983);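 note: calcium flux response to an EC80 dopamine challenge measured with no-wash dye; % is set by controls: 0 for no effect and ±100 for the full control effect; nearly all actives have a fitted effect of over 65% in size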
Procedure, shortened: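 Calcium-flux read-out in inducible HEK293 T-REx cells expressing D1, dye-loaded 30–90 min at room temperature. Kinetic reads: 180 s after compound (agonist phase), then 180 s after an EC80 dopamine challenge.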

[4] = Validation screen for small molecules that induce genotoxicity in human embryonic kidney (HEK293T) cells expressing luciferase-tagged ELG1 (AID 493106); note: potency is the fitted concentration of half-maximal effect
Procedure, shortened: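 ELG1-luciferase reporter readout (ONE-Glo, 30 min, room temperature) after 16 hr compound treatment at 37 °C of HEK293T cells at 2,000 per well. Rising luminescence flags genotoxic stress.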

[5] = target: ATPase family AAA domain-containing protein 5 (Homo sapiens) (UniProt Q96QE3); experiment: Validation screen for small molecules that inhibit ELG1-dependent DNA repair in human embryonic kidney (HEK293T) cells expressing luciferase-tagged ELG1 (AID 493107);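 note: series mostly up to about 46 µM; % is set by controls: 0 for no effect and ±100 for the full control effect; inhibitors lower the ELG1-luciferase luminescence signal; nearly all actives have a fitted effect of over 70% in size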
Chain of ATPase family AAA domain-containing protein 5 (Homo sapiens) (Q96QE3 whole entry, looked up, the tested form may be a part): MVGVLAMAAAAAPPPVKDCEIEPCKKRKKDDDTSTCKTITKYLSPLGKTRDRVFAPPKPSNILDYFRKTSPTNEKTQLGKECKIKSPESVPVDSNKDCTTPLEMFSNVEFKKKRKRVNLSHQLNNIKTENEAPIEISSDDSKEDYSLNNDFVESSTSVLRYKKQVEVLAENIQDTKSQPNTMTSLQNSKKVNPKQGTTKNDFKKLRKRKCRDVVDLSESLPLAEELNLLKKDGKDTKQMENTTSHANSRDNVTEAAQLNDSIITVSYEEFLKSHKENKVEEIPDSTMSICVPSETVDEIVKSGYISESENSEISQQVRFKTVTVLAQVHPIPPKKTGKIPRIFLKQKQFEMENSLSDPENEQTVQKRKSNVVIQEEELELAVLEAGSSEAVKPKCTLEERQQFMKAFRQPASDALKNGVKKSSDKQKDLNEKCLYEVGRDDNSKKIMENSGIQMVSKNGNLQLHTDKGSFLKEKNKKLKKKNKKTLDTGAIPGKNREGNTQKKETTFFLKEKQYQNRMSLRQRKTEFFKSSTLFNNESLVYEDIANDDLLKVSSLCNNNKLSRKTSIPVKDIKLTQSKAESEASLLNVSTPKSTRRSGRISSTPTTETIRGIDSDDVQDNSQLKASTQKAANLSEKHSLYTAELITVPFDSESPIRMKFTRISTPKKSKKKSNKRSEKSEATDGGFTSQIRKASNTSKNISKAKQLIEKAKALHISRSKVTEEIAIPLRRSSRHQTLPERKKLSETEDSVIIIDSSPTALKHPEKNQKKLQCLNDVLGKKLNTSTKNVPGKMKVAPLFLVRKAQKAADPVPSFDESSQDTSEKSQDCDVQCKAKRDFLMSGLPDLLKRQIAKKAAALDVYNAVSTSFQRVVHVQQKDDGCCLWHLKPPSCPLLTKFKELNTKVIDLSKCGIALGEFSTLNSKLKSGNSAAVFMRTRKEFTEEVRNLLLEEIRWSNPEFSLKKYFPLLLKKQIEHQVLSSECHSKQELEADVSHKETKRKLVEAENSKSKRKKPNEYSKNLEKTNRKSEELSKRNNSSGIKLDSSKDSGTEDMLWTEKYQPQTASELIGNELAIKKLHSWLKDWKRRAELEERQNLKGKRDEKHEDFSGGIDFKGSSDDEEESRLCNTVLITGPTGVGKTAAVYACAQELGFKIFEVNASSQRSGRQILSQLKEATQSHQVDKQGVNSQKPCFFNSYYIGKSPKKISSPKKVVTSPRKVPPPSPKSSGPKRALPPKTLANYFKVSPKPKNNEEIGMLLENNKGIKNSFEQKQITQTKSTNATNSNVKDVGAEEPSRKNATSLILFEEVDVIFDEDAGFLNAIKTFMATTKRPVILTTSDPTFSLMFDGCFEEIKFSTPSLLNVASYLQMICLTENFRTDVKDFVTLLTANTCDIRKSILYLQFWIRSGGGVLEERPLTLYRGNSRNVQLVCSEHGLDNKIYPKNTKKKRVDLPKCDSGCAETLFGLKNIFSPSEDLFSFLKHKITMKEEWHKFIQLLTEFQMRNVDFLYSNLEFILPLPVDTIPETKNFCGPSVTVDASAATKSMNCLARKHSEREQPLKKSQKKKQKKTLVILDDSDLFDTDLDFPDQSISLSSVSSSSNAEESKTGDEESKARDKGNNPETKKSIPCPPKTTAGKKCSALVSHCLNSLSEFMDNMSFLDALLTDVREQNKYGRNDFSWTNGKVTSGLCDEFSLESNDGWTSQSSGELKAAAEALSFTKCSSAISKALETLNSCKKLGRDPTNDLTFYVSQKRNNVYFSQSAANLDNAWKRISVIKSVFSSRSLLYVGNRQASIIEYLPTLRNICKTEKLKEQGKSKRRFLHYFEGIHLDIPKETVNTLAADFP
Procedure, shortened: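 Luciferase read-out, ONE-Glo, 30 min at room temperature, follows 16 h co-exposure at 37 C of compound and the DNA-damaging agent 5-fluorouridine. Cells: HEK293T with ELG1-luciferase fusion, 2,000 per well, DMSO as vehicle.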

[6] = target: Thyrotropin-releasing hormone receptor (Homo sapiens) (UniProt P34981); experiment: qHTS for Small Molecule Agonists and Allosteric Enhancers of Human TRH Receptor: Validation Screen for Agonists (AID 493127;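 active = calcium activation more than 3 SD above the typical response in the agonist read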;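 note: intracellular calcium rise by fluo-8 fluorescence before TRH EC20 addition; 0% is about no effect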); details: TRH receptor agonist cell assay; at 2 µM; stronger effect = higher value
Procedure, shortened: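 Compound-evoked intracellular calcium release in fluo-8-loaded TRHR cells, read kinetically on FDSS (Ex 480/Em 530, 1 s/cycle) after 23 nL pintool transfer. Agonist phase preceded 10 nM TRH EC20 addition.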

[7] = Nrf2 qHTS screen for inhibitors: Validation (AID 493153; active = well fitted inhibition curve with a large enough effect in the main read-out, with a control signal flat, not every such curve was filed as active); details: viability change: measured here: cytotoxicity max response
Procedure, shortened: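 Concentration-response on A549 ARE_Fluc reporter cells exposed 18-24 h at 37 C, 5% CO2. Cytotoxicity read first by CellTiter-Fluor fluorescence (Ex 405/Em 525), then Nrf2 inhibition by BugLite luminescence after 15 min.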

[8] = qHTS for Inhibitors of Cell Surface uPA Generation: Validation Assay (AID 493164);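 note: RAW 264.7 macrophage cells exposed to compound for 18 h; 0% is about no effect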
Procedure, shortened: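 ATP-Lite luminescence read-out: ATP remains high when uPA activity-dependent LF translocation into the cytoplasm is blocked. RAW 264.7 cells, 18 h compound exposure at 37 C; 7-point titration, 2.45 nM to 38.3 uM final.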

[9] = target: Galactokinase (Homo sapiens) (UniProt P51570); experiment: qHTS Validation Assay for Inhibitors of Human Galactokinase (GALK) (AID 493189); note: 0% is about no effect
Chain of Galactokinase (Homo sapiens) (P51570 whole entry, looked up): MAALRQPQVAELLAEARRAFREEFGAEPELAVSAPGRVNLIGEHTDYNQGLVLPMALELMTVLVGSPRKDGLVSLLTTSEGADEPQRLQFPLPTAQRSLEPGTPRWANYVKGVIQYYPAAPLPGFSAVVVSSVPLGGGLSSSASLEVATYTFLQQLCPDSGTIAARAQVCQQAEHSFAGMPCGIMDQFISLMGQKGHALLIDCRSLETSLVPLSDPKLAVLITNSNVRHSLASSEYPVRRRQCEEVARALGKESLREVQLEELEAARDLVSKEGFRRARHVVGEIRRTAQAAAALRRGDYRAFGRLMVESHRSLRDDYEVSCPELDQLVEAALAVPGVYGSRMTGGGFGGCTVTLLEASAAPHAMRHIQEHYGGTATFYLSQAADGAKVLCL
Procedure, shortened: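 Inhibition was measured as remaining ATP, detected by luciferase luminescence after a 1 h room-temperature reaction. Final conditions: 5 nM GALK, 100 uM galactose, 35 uM ATP, pH 8.0 HEPES buffer.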

[10] = target: Phosphoglycerate kinase, glycosomal (Trypanosoma brucei brucei) (UniProt P07378); experiment: qHTS Validation Assay to Find Inhibitors of Phosphoglycerate Kinase (AID 504547);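 note: control wells lack PGK and mark full inhibition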
Chain of Phosphoglycerate kinase, glycosomal (Trypanosoma brucei brucei) (P07378 whole entry, looked up): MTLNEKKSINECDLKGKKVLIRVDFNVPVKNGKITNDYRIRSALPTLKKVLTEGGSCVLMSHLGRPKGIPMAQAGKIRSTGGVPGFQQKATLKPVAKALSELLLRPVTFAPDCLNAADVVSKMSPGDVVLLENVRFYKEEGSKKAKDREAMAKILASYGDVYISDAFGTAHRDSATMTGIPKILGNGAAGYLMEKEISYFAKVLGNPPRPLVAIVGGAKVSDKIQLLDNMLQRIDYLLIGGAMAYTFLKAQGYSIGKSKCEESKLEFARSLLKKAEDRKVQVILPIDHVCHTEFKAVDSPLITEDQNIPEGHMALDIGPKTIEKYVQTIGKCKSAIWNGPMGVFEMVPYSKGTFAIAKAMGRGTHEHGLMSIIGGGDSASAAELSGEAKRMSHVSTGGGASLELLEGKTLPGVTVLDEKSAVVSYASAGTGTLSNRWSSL
Procedure, shortened: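 Luminescence end-point (Kinase-Glo Plus, 10 min) after a 60 min room-temperature coupled reaction. GAPDH at 100nM final supplies 1,3-BPG to PGK. Buffer: 100mM TEA pH 7.6, 5mM MgCl2, 0.01% Tween-20. Wells lacking PGK served as controls.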

[11] = target: phosphoglycerate mutase (Leishmania major) (UniProt Q4Q090); experiment: qHTS Validation Assay to Find Inhibitors of Phosphoglycerate Mutase (AID 504548); note: series mostly up to about 58 µM; % is set by controls: 0 for no effect and ±100 for the full control effect
Chain of phosphoglycerate mutase (Leishmania major) (Q4Q090 1-553): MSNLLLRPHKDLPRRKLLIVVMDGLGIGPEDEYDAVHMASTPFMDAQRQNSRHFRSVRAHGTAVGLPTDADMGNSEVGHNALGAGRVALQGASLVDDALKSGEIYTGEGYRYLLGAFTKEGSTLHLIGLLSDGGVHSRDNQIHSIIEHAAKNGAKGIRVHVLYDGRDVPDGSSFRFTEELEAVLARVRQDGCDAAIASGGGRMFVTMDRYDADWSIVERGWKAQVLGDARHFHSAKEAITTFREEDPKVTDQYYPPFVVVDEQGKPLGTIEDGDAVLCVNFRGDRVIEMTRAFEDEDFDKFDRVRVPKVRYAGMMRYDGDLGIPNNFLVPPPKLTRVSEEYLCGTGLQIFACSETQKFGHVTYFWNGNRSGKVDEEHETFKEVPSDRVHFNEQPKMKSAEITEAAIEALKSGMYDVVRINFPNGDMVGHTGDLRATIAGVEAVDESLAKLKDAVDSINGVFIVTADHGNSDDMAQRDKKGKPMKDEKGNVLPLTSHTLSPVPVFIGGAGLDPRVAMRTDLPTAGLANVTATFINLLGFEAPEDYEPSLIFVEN
Procedure, shortened: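 Lm PGAM at 1.25 nM final with substrate in 100 mM TEA pH 7.6, 5 mM MgCl2, 0.01% Tween-20; 45 min at room temperature. Kinase-GloPlus added, 10 min, end-point luminescence read.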

[12] = target: Voltage-gated inwardly rectifying potassium channel KCNH2 (Homo sapiens) (UniProt Q12809); experiment: qHTS Assay for Small Molecule Inhibitors of the Human hERG Channel Activity (AID 588834);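 note: top concentration of the series differs between compounds; % is set by controls: 0 for no effect and ±100 for the full control effect; lower thallium flux fluorescence means stronger hERG block; nearly all actives have a fitted effect of over 50% in size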
Procedure, shortened: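 hERG block measured as reduced thallium-dye (FluxOR) fluorescence after stimulation buffer addition, read over 2 min. Cells were hERG-BacMam-transduced U2OS exposed to compound ~10 min […]; concentration-response fitted with Hill equation for AC50.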

[13] = target: Glutaminase kidney isoform, mitochondrial (Homo sapiens) (UniProt O94925); experiment: qHTS for Inhibitors of Glutaminase (GLS): LOPAC Validation (AID 624146); note: potency is the fitted concentration of half-maximal effect; nearly all actives have a fitted effect of over 60% in size
Procedure, shortened: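 hKGA in 45 mM KH2PO4 pH 8.2, 0.02% Tween-20 with pin-transferred compounds; 1 mM L-glutamine (stock) plus glutamate oxidase/HRP/Amplex Red coupling added. Fluorescence read initially and after 30 min at RT.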

[14] = qHTS of Trypanosoma Brucei Inhibitors: LOPAC Validation (AID 624147); note: 0% is about no effect
Procedure, shortened: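 Glycolytic pyruvate kinase of T. brucei was incubated with substrate, test compound and 130 uM ADP for 45 minutes at room temperature. Luminescent Kinase-Glo Plus signal was measured after 10 minutes.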

[15] = target: Glucagon-like peptide 1 receptor (Homo sapiens) (UniProt P43220); experiment: qHTS of GLP-1 Receptor Agonists: LOPAC Validation (AID 624148);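 note: luminescence from a luciferase reporter switched on by cAMP; 0% is about no effect; higher luminescence signal means agonism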
Chain of Glucagon-like peptide 1 receptor (Homo sapiens) (P43220 whole entry, looked up): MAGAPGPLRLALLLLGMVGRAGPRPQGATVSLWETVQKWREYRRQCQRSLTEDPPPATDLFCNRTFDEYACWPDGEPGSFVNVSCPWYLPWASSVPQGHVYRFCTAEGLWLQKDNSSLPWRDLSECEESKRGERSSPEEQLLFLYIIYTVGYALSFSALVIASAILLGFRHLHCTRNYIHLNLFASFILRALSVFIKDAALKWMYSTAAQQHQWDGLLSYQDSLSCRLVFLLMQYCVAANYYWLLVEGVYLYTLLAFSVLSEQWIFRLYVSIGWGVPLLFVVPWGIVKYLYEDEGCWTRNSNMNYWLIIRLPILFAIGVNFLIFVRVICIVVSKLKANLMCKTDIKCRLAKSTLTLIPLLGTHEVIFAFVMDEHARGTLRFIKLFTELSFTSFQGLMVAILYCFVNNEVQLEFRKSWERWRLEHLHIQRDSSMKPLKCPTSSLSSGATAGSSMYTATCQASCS
Procedure, shortened: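 Agonism scored as increased luciferase luminescence driven by cAMP in HEK293 clones carrying GLP-1R. Cells settled 12 hours, received compound for 4-6 hr at 37 deg C, 5% CO2, and were read after 12 min detection reagent at RT.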

[16] = qHTS of Nrf2 Activators: LOPAC Validation (AID 624149); note: 0% is about no effect
Procedure, shortened: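 Luciferase signal from ARE activation, read with Steady-Glo after 30 min at room temperature. Compounds were pin-transferred onto AREc32_Fluc cells (1000/well, OPTI-MEM/5% FBS, seeded overnight) and left 24 hr at 37 deg C.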

[17] = HTS Assay for Allosteric Antagonists of the Human D2 Dopamine Receptor: Hit Validation in HTRF (AID 624455);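 note: stable D1 dopamine receptor cell line scored for blocking the D1 response; % is set by controls: 0 for no effect and ±100 for the full control effect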
Procedure, shortened: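 Inhibition of the D1-mediated response was measured by HTRF. Cells used were a line stably expressing the D1 dopamine receptor.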

[18] = qHTS for Activators of Parkin Expression: LOPAC Validation Assay (NLuc Reporter) (AID 720572)
Procedure, shortened: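 Compound effects on Parkin promoter activity were measured as NanoLuc luminescence after 24 h at 37 C. The neuronal reporter line also carried FLuc, which was read first. LOPAC compounds were tested at 7 concentrations, with normalization to DMSO (0%) and positive control (100%).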

S=C(Nc1ccccc1)Nc1nccs1
-0.228%: viability change [7]
active: Potency [4] 20.6 µM | Potency [13] 11.2 µM
inactive: outcome [1] | outcome [2] | outcome [3] | Potency [5] | activation [6] 1.31% | outcome [7] | outcome [8] | outcome [9] | Potency [10] | outcome [11] | Potency [12] | outcome [14] | outcome [15] | outcome [16] | outcome [17] | outcome [18]
